Shown is part of a subset that was picked to be rich in hits.
Tg IFNy HTS = T. gondii growth inhibition under IFN-gamma; activity change, negative = inhibition, % (test concentration not listed); 3.8% of 69,000 active; AID 1259416; Toxoplasma gondii growth in IFN-gamma-treated host cells; hits give low values; in the data active = activity change below about -70%, passing the limit was not always enough;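 also: host cells are HeLa cells infected with Toxoplasma gondii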
Starred values were filed as active, the others as inactive; i = inactive; ! = not confirmed by another sample.

SMILES | Tg IFNy HTS
CCOc1ccccc1C(=O)NCCc1csc(-c2ccc(OC)cc2)n1 | -47
COc1cccc(C(=O)N2CCN(S(=O)(=O)c3cc4c5c(c3)CCC(=O)N5CCC4)CC2)c1 | -15
Cc1nccn1CC1CCCN(Cc2cnc3cc(O)ccc3c2)C1 (centres undefined) | -5
Cc1ccccc1NC(=O)Cn1c(=O)cc(C(=O)N2CCc3ccccc3C2)c2ccccc21 | 5
CC(C)c1cc(C(=O)NCc2cc(-c3ccco3)on2)n(C)n1 | 3
CCOc1cccc(C2c3[nH]c4ccccc4c3CCN2C(=O)c2cccs2)c1 (centres undefined) | i
CCCc1nc(C)cc(-c2ccc(OC)nc2)n1 | 18
CC(C)CCN(Cc1ccco1)S(=O)(=O)c1ccc2[nH]c(=O)ccc2c1 | -53
Cc1noc([C@@H]2C[C@@H]3OCC[C@@H]3N(Cc3sccc3C)C2)n1 | 62
CCCNC(=O)N(C)C[C@@H]1Oc2cc(C#C[C@@H](C)O)ccc2S(=O)(=O)N([C@@H](C)CO)C[C@@H]1C | -55
O=c1[nH]nc(-c2ccco2)n1CCc1ccccc1F | -3
Cc1ccccc1C(=O)N1CCC(C)(C(=O)NCc2ccc(F)cc2F)CC1 | -47
CC(C)(C)C(=O)C(Cc1c(F)cccc1Cl)C(=O)C(C)(C)C | -24
Cn1cc(N2C[C@@H]3CN(c4ccccn4)C[C@H]3C2=O)cn1 | -87*
N#Cc1cc(CN2C[C@@H](C(=O)NCc3ccco3)[C@@H]3OCC[C@H]32)ccc1F | -1
COc1ccc(-c2ccc(C(=O)N3CCCC(c4ccccc4)CC3)cn2)cc1 (centres undefined) | -27
COCCC(=O)c1nc2c(o1)CN(Cc1ccccc1)C2 | 1
CCS(=O)(=O)N1CCC2(CC1)CC(OC)CO2 (centres undefined) | -85*
Cc1c(-c2ccccc2)nnn1-c1cc(Cl)cc(Cl)c1 | 52
COc1ccc2c(c1)CCc1c-2nc2ccccc2c1N1CCOCC1 | -98*
O=C(NCCc1csc(-c2ccc(Cl)cc2)n1)C(=O)Nc1ccc2c(c1)OCCO2 | -40
Cc1cc(C(=O)c2ccc(C(C)(C)C)cc2)c(N)s1 | 19
COc1ccc(NC(=O)Cn2c(=O)cc(-c3nc(C(C)C)no3)c3ccccc32)cc1 | -66
Cc1cccc(-c2nnc(-c3nc(NCCc4ccco4)c4ccccc4n3)o2)c1 | -100*
CCc1ccc2c(c1)cc(S(=O)(=O)c1ccccc1)c(=O)n2CC(=O)NC(C)C | -38
SMILES | Tg IFNy HTS
CCC(=O)N1CCCC(c2cc(C(F)(F)F)c3c(=O)n(C)c(=O)n(C)c3n2)C1 (centres undefined) | -79*
COc1ccccc1OCC(=O)NCCc1csc(-c2cccc(F)c2)n1 | 48
COc1ccc(-n2cccn2)c(CN2CCC(n3nc(C)cc3C)C2)c1 (centres undefined) | -5
CC(C)(C)c1nc2ccccc2c2nnc(SCC(=O)c3ccc4c(c3)OCCO4)n12 | 1
Cc1ccccc1NC(=O)N1C[C@@H](O)[C@H](NCCc2ncccc2C)C1 | 40
COc1ccc(C(=O)NCCc2csc(-c3ccc(Cl)cc3)n2)c(OC)c1 | -85*
CN(C)c1ccc(C(=C2C=CC(=[N+](C)C)C=C2)c2ccc(N(C)C)cc2)cc1 | -81*
O=C(Cn1ncc2c(N3CCN(c4ccccc4)CC3)ncnc21)Nc1ccc(OC(F)(F)F)cc1 | -52
CN(CCc1noc(-c2cc3cc(Cl)ccc3[nH]2)n1)C(=O)c1cccn1C | -41
Cc1cc(C)cc(NC(=O)N2CCC3(CC2)Nc2cc(F)ccc2-n2cccc23)c1 | 162
C/C=C/c1ccc(C2[C@H]3CNC[C@@H]2N3C(=O)Nc2ccccc2Cl)cc1 (some centres undefined) | 44
Cc1ccc(NC(=O)C(=O)NCCc2sc(-c3ccccc3)nc2C)cc1F | -17
COc1ccc(-c2nc3c(s2)CN(S(=O)(=O)c2cccc(C)c2)CC3)cc1OC | -89*
c1ccc(C2CCCN(c3ncnc4c3CCNC4)CC2)cc1 (centres undefined) | -79*
CCn1c(C)cc(C)c(C(=O)N2C[C@@H]3C4CCC(CC4)[C@@H]3C2)c1=O | 1
C[C@]12CCC3c4ccc(OS(=O)(=O)O)cc4CCC3C1CC[C@H]2O (some centres undefined) | 9
CN1C[C@@H]2C3(CCN(S(=O)(=O)C4CC4)CC3)CC[C@@]2(C(=O)N(C)C)C1 | -1
Cc1nc(-c2ccccc2)sc1CCNC(=O)C(=O)Nc1ccc2c(c1)OCO2 | -93*
CC1=C(C(=O)Nc2cc(Cl)ccc2C)C2(CCN(Cc3ccccc3)CC2)OC1=O | -25
O=C1C[C@H]2CC[C@@H](CN1)N2c1cncc(C(=O)N2CCOCC2)n1 | -5
CCCNC(=O)c1ccc(-c2nc(CN3CCN(c4ccccc4)CC3)c(C)o2)cc1 | 60
O=C(NCCc1csc(-c2cccc(F)c2)n1)c1cccc(F)c1 | -59
CCc1[nH]c2c(CNC(=O)c3cc(-c4ccccc4O)n[nH]3)cc(F)cc2c1C | 14
Cc1ccc(S(=O)(=O)N2CCC3(CC2)NCCN=C3NCc2ccccc2Cl)cc1C | -18
COc1cccc(S(=O)(=O)Nc2ccc3c(c2)C(=O)N(C)C[C@H](OC)[C@H](C)CN(Cc2ccccc2F)[C@@H](C)CO3)c1 | -45
CCOc1ccc(S(=O)(=O)c2ccc(Cl)cc2)cc1 | 16
COc1ccc(-c2nc(C)ncc2C)cc1Cl | 1
O=C(c1cccnc1)N1CCCC(CCc2ccnc(Nc3cnccn3)c2)C1 (centres undefined) | 15

High-throughput results deposited in PubChem by Broad Institute.
